Measured values reported in PubChem BioAssay (NCATS).
Where “and” joins values, the source holds several entries; their conditions need not be identical. Equal entries are not always repeated. Inconclusive results are not listed. The source holds several records for some structures; these can differ, active in one and inactive in another. Calls of active or inactive are those of the source. Calls follow the shape of the dose curve; as a rule, active = well fitted cell-killing curve with a large enough effect; inconclusive = small, poorly fitted or top-dose-only effect; inactive = flat fitted curve, though single readings scatter.

Assay: Cell Viability - NIH 3T3 (AID 541); also: nearly all actives have a fitted effect of over 25% in size;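 as to activity change, negative = cytotoxicity: plate controls were DMSO alone for no effect and tamoxifen positive control for full effect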
Conditions: NIH 3T3 cell viability, qHTS; activity change, negative = cytotoxicity: at 92.2 µM (top of the series)
Text: NIH Chemical Genomics Center [NCGC]
NIH Molecular Libraries Screening Centers Network [MLSCN]
National Institutes of Environmental Health Sciences [NIEHS]
National Toxicology Program [NTP]
We have developed a 1536-well cell-based assay for quantitative high throughput screening (qHTS) against a number of cell lines to determine in vitro cytotoxicity of small molecules. This particular assay uses the NIH 3T3 fibroblast cell line which is established from NIH Swiss mouse embryo.
NCGC Assay Protocol Summary:
The CellTiter-Glo luminescent cell viability assay (Promega) is a homogeneous method to measure the number of viable cells in culture. The end point readout of this assay is based on quantitation of intracellular ATP, an indicator of metabolic activity, using the luciferase reaction. Luciferase catalyzes the oxidation of beetle Luciferin to oxyluciferin and light in the presence of ATP. The luminescent signal is proportional to amount of ATP present.
Using the CellTiter-Glo luminescent cell viability assay, the amount of cellular ATP was measured in the NIH 3T3 cell line with complete culture medium following compound treatment for 40 hours. The assay was performed in opaque white Kalypsys 1536-well plates. In the screen, tamoxifen and doxorubicin were used as positive controls. Library compounds were measured for their ability to cause acute toxicity in the cell line, as reflected by a decrease in intracellular ATP levels, in a concentration-dependent manner. […] AC50 values were determined from concentration-response data modeled with the standard Hill equation.
qHTS protocol for CellTiter Glo NIH 3T3 cellular assay
[Step] [Parameter] [Value] [Description]
1. Reagent; 5 uL; 1000 NIH 3T3 cells/well
2. Time; 5 hr; 37 °C incubation
4. Controls; 23 nL; Tamoxifen 0.34 uM to 100 uM & Doxorubicin 0.02 nM to 100 uM
5. Time; 40 hr; 37 °C incubation
6. Reagent; 5 uL; CellTiter Glo reagent
7. Time; 20 min; Room Temperature
8. Detection; Luminescence; Viewlux plate reader
Keywords: cell viability, cytotoxicity, NIH 3T3 cell line, luminescence, NTPHTS, NTPHTS_NCGC, NIEHS, EPA, DSSTox, MLSMR, MLSCN, NIH Roadmap, qHTS, NCGC
Potency is read from the fitted curve at half-maximal effect.

Structure (SMILES)	Potency	activity change, negative = cytotoxicity
CN(C)C=O	inactive	–
COC(=O)c1ccc(C=O)cc1	–	-110% (active)
C=CCOC(=O)c1ccccc1C(=O)OCC=C	–	-13.2% (inactive)
Cc1cccc([N+](=O)[O-])c1C	–	9.31% (inactive)
Nc1ccc(Cl)cc1Cl	–	-0.532% (inactive)
Cc1ccc([N+](=O)[O-])cc1N	–	-9.12% (inactive)
CCC(C)c1ccccc1O (stereo not given)	inactive	–
CCCCCCCCCCCCCCC1CO1 (stereo not given)	–	-7.81% (inactive)
NC1=NC(S)C2N=CN=C2N1 (stereo not given)	158 nM (active)	–
C1OCOCO1	–	-14.9% (inactive)
O=C(O)c1ccccc1	–	-6.26% (inactive)
O=C(O)c1ccc(O)cc1O	inactive	–
CCO	–	-17.4% (inactive)
c1ccc2scnc2c1	–	-19.6% (inactive)
C/C=C\c1ccc(OC)cc1	–	-1.96% (inactive)
O=C1c2ccccc2C(=O)C1c1ccc2ccccc2n1	–	-106% (active)
CC(C)=CCCC(C)CCO (stereo not given)	–	-6.66% (inactive)
COc1ccc2nc(N)sc2c1	–	-10.3% (inactive)
O=C(/C=C/c1ccc(O)c(O)c1)O[C@@H](C(=O)O)[C@@H](OC(=O)/C=C/c1ccc(O)c(O)c1)C(=O)O	–	-29.2% (inactive)
Nc1ccc(S(=O)(=O)O)cc1	–	-5.84% (inactive)

Structure (SMILES)	Potency	activity change, negative = cytotoxicity
CC12CCC(CC1=O)C2(C)C (stereo not given)	–	-15.2% (inactive)
COc1c2ccoc2cc2oc(=O)ccc12	–	-11.2% (inactive)
S=C1NC=NC2N=CNC12 (stereo not given)	3980 nM (active)	–
c1ccccc1	inactive	–
COC(=O)CCCCC(=O)OC	–	1.59% (inactive)
O=NO	inactive	–
CCCN(CCC)C(=O)SCC	–	0.313% (inactive)
O=C(O)c1ccccc1C(c1ccc(O)cc1)c1ccc(O)cc1	–	2.03% (inactive)
Clc1cc(Cl)c(Cl)cc1Cl	–	5.39% (inactive)
C=Cc1ccccc1Cl	–	-6.35% (inactive)
Cc1ccccc1C	inactive	–
c1ccc2c(c1)c1cccc3ccc4cccc2c4c31	–	7.67% (inactive)
COc1ccc(/C=C/c2cc(OC)cc(=O)o2)cc1	–	-15.1% (inactive)
C=CC(=O)OCCOCCOCCOCCOC(=O)C=C	2.51 µM (active) and 3.98 µM (active)	–
ClCCCl	–	6.76% (inactive)
CC1(C)CC(N=C=O)CC(C)(CN=C=O)C1 (stereo not given)	–	10.4% (inactive)
Cc1c(N=C=O)cccc1N=C=O	–	0.802% (inactive)
CCCCC(CC)CN (stereo not given)	12.6 µM (active) and inactive	–
CCO[Si](CCCN)(OCC)OCC	–	-20.1% (inactive)
CC1=C2[C@H](/C=C(\C)C(=O)O)CC[C@@H](C)[C@H]2CC1	–	-12% (inactive)
